Reference: PubChem BioAssay (EPA / NIEHS)
Records with an inconclusive call do not appear. Activity calls are given as the source filed them. How the source made its calls: active means hit-call score of the fitted dose curve at least 0.9, where 1 is the maximum; inconclusive means response in the unintended direction; inactive means score below 0.9.

The molecules below were run against human Opioid Receptor Mu (Opiate Mu), OPRM1 (gene 4988) (UniProt P35372) (assay: NVS_GPCR_hOpiate_mu: NovaScreen (NVS) G Protein-Coupled Receptor Assay for human Opioid Receptor Mu (Opiate Mu) (AID 2283290);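 further: hits lower bound tracer signal versus DMSO meaning displacement of the ligand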).
human Opioid Receptor Mu (Opiate Mu), OPRM1 (gene 4988), sequence (P35372 whole entry, looked up): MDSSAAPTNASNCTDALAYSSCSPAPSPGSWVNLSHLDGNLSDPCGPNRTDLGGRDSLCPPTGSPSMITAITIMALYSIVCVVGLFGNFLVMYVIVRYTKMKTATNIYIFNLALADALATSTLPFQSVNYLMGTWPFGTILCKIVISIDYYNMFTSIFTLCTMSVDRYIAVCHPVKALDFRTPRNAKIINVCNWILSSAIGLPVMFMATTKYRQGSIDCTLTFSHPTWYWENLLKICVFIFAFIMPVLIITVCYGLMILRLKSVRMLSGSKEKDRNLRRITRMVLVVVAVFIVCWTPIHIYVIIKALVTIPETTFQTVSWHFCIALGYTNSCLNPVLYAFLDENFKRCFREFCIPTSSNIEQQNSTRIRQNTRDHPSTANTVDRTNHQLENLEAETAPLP
Description: NVS_GPCR_hOpiate_mu is a biochemical, single-readout assay that uses extracted gene-proteins from CHO in a cell-free assay. Measurements were taken 2.5 hours after chemical dosing in a 96-well plate.NVS_GPCR_hOpiate_mu is one of one assay component(s) measured or calculated from the NVS_GPCR_hOpiate_mu assay. It is designed to make measurements of radioligand binding, a form of binding reporter, as detected with scintillation counting signals by Filter-based radiodetection technology.Data from the assay component NVS_GPCR_hOpiate_mu was analyzed into 1 assay endpoint. This assay endpoint, NVS_GPCR_hOpiate_mu, was analyzed in the positive analysis fitting direction relative to DMSO as the negative control and baseline of activity. Using a type of binding reporter, loss-of-signal activity can be used to understand changes in the binding as they relate to the gene OPRM1. Furthermore, this assay endpoint can be referred to as a primary readout, because the performed assay has only produced 1 assay endpoint. To generalize the intended target to other relatable targets, this assay endpoint is annotated to the gpcr intended target family, where the subfamily is rhodopsin-like receptor.
Binding assays used specific radioligands (tritiated, iodinated) with non-radioactive competitive displacement ligands in agonist or antagonist protocols (as indicated) and various reference compounds and inhibitors to titrate specific binding to receptors and transporters. Most enzyme assays (CYPs, kinases, phosphatases, proteases, HDACs) used recombinant protein and specific substrates (fluorescence mostly, some colorimetric and radioactive) and inhibitors, followed by a biochemical separation of substrate and product. All assays for the biochemical HTS were initially run in duplicate at a single concentration (10 uM for CYP450 assays and 25 uM for all others). […] Each assay was run with positive and negative controls, and concurrent controls on every plate. The follow-up (secondary) screen tested active chemical-pairs in concentration series, as well as a few additional assays not tested in the primary screen, some selected negative inactives, and several cases re-run in the concentration series for confirmatory purposes.
With COP(=S)(OC)SCN1C(=O)c2ccccc2C1=O the outcome was “inactive”.
For CCOC(=O)[C@]1(c2ccccc2)Oc2ccccc2[C@@H]1N, the AC50 was 13.1 µM (active).
With [Cl-].[Cl-].[Hg+2] the AC50 was 0.197 µM (active).
In the case of CCC[CH2][Sn]([Cl])([CH2]CCC)[CH2]CCC, the outcome is reported as “inactive”.
O=C(N[C@H](c1ccccc1)[C@@H]1CN2CCC1CC2)c1c(Cl)ccc(C(F)(F)F)c1Cl was tested, and the AC50 was 10.1 µM (active).
In the case of N#CC(Br)(Br)C(N)=O, the outcome is reported as “inactive”.
CCCCCCCCn1sccc1=O was tested, and the AC50 was 7.66 µM (active).
In the case of Nc1ccc(Cl)cc1N, the AC50 is reported as 39.5 µM (active).
With O=[N+]([O-])c1ccc(Oc2ccc(Cl)cc2Cl)cc1 the outcome was “inactive”.
For O=[N+]([O-])C(Br)(CO)CO, the outcome was “inactive”.
